Source: PubChem BioAssay (National Center for Advancing Translational Sciences (NCATS))
Vaccinia Venus = vaccinia inhibition (Venus reporter). Vaccinia virus Venus reporter expression, fluorescence. Potency, µM (series often up to 36.5 µM), inactives show at the highest dose activity change, negative = inhibition, usual class: inhibitors. 330,000 compounds, 0.46% hits. AID 720580; calls by dose curve; tested in A549 cells; note: nearly all actives have a fitted effect of over 30% in size
HCV inh = blocks hepatitis C virus; Huh7.5.1 HCVcc-Cre infection, luciferase reporter, 44 h; Potency, µM (top dose mostly 41.8 µM), inactives show at the highest dose activity change, negative = inhibition, usual class: inhibitors; 340,000 compounds, 3.4% hits; active = well fitted inhibition curve with a large enough effect; inconclusive = small, poorly fitted or top-dose-only effect, or another doubt; inactive = no such curve, though single readings can be large or run the other way
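1,000 cells/well; 4 h culture; + compound; + HCVcc-Cre (~0.5 moi); 44 h; luciferase substrate, RT 15 min; read 15 sec.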
FMDV inh = blocks foot and mouth disease virus. 410,000 compounds, 1.2% hits. FMDV antiviral cell-based qHTS. Potency, µM (highest dose often 57.9 µM), for inactives: at the top dose activity change, negative = inhibition, usual class: inhibitors; calls by dose curve; tested in HEK293T cells; note: read-out not given here; nearly all actives have a fitted effect of over 45% in size
Lassa entry inh = inhibitors of Lassa virus binding or cell entry. 300,000 compounds, 1.2% hits. Potency, µM (series often up to 37.9 µM), inactives show at the top dose activity change, negative = inhibition, most hits filed as inhibitors. Lassa virus pseudotype entry inhibition, cell reporter; calls by dose curve; tested in HEK293 cells; note: nearly all actives have a fitted effect of over 50% in size
VACV mCherry inh = vaccinia inhibition (mCherry reporter); Potency, µM (titrated, usually from 36.5 µM), without a hit: top-dose activity change, negative = inhibition, most hits filed as inhibitors; 310,000 compounds, 0.63% hits; AID 720579; Vaccinia virus mCherry reporter infection, fluorescence; calls by dose curve; tested in A549 cells; note: nearly all actives have a fitted effect of over 35% in size
Marburg entry inh = Marburg virus entry inhibition. Marburg virus pseudotyped entry inhibition, cell reporter. Potency, µM (top dose mostly 37.8 µM), without a hit: at the highest dose activity change, negative = inhibition, usual class: inhibitors. 300,000 compounds, 1.8% hits. AID 540276; calls by dose curve; tested in HEK293 cells
The depositor's hits bear a star; [ ] = another dose, or the depositor's remark. Shown are actives, neighbours in structure and some others; about 5.3% of the full set was active somewhere. % is set by controls: 0 for no effect and ±100 for the full control effect; potency is the fitted concentration of half-maximal effect.

What do the screens show for `CCN(CC(=O)Nc1cc(S(=O)(=O)N2CCOCC2)ccc1Cl)Cc1ccccc1`?
HCV inh: 7.9µM*; FMDV inh: inconclusive

How did COc1ccccc1NS(=O)(=O)c1cc(C(=O)N2CC(C)CC(C)C2)ccc1C (centres undefined) do in these assays?
HCV inh: -20%; FMDV inh: -9%; Lassa entry inh: 18%; Marburg entry inh: 8.2µM*

Results for CC(COc1cccc2ccccc12)CN1CCN(C)CC1 (centres undefined) ?
HCV inh: 5µM*; FMDV inh: -22%; Lassa entry inh: inconclusive; Marburg entry inh: inconclusive

Results for COc1ccc(N=C2NC(=O)C(CC(=O)NCCc3ccc(OC)c(OC)c3)S2)cc1 (centres undefined) ?
Vaccinia Venus: -14%; HCV inh: -17%; FMDV inh: -5%; Lassa entry inh: inconclusive; VACV mCherry inh: -1%; Marburg entry inh: 15%[46.1 µM]

Results for NC(=O)COC(=O)CC(c1ccccc1)c1ccccc1 ?
Vaccinia Venus: -3%; HCV inh: -2%; FMDV inh: -9%; Lassa entry inh: 9%; VACV mCherry inh: inactive; Marburg entry inh: 5%[46.1 µM]

What do the screens show for `O=c1[nH]c(CN2CCN(c3ccccc3O)CC2)nc2scc(-c3ccccc3Cl)c12`?
Vaccinia Venus: 1%[7.34 µM]; HCV inh: 13µM*; FMDV inh: inconclusive; VACV mCherry inh: inconclusive

How did COc1cc(NC(=O)c2ccc3oc(=O)c(S(=O)(=O)c4ccccc4)cc3c2)cc(OC)c1 do in these assays?
Vaccinia Venus: 4%; FMDV inh: inconclusive; Lassa entry inh: -6%[46.1 µM]; VACV mCherry inh: -16%; Marburg entry inh: inconclusive

How did CCc1nc2ccc(C(=O)NCCc3ccc(OC)cc3OC)cc2nc1CC do in these assays?
Vaccinia Venus: inconclusive; FMDV inh: -28%; Lassa entry inh: 5%[46.1 µM]; VACV mCherry inh: inconclusive

Results for O=C(OCCOc1ccccc1)c1cccc(S(=O)(=O)N2CCOCC2)c1 ?
Vaccinia Venus: -8%; HCV inh: 1%; FMDV inh: -11%; Lassa entry inh: 1%; VACV mCherry inh: -15%; Marburg entry inh: 6%

What do the screens show for `COc1ccc(C(=O)Nc2cccc(S(=O)(=O)NCc3ccco3)c2)cc1`?
Vaccinia Venus: -19%; HCV inh: inconclusive; FMDV inh: 5%; Lassa entry inh: -11%; VACV mCherry inh: -5%; Marburg entry inh: -18%

What do the screens show for `CN(C)CCCN1c2ccccc2Sc2ccc3ccccc3c21`?
Vaccinia Venus: inconclusive; HCV inh: inconclusive; FMDV inh: inconclusive; Lassa entry inh: inconclusive; VACV mCherry inh: 10µM*; Marburg entry inh: inconclusive

Results for CCc1nc2ccc(C(=O)NCc3ccc4c(c3)OCO4)cn2c1N(C)C(=O)Cc1ccccc1 ?
Vaccinia Venus: -1%; FMDV inh: -3%; VACV mCherry inh: inactive

Results for COCCN=c1scc(-c2cccs2)n1/N=C/c1ccc(O)c(O)c1O ?
Vaccinia Venus: inconclusive; HCV inh: inconclusive; FMDV inh: 1%; VACV mCherry inh: 11µM*

Results for Cc1nn(C)c(Oc2ccccc2)c1CCNS(=O)(=O)c1ccc(Cl)cc1 ?
Vaccinia Venus: inconclusive; HCV inh: 10µM*; FMDV inh: -13%; Lassa entry inh: -23%; VACV mCherry inh: inconclusive; Marburg entry inh: -19%[46.1 µM]

Results for CCc1ccc(Nc2nc(-c3cc4cccc(OC)c4oc3=O)c(CC)s2)cc1 ?
Vaccinia Venus: -16%; FMDV inh: -3%; Lassa entry inh: -22%[46.1 µM]; VACV mCherry inh: -14%

Results for CN(C)CCO[C@@H](c1ccc(Cl)cc1)c1ccccn1 ?
HCV inh: -5%; FMDV inh: -9%

Results for Cc1ccc2[nH]c(=O)c(CN(CCN3CCOCC3)C(=O)Nc3ccc(F)cc3)cc2c1 ?
Vaccinia Venus: -10%; HCV inh: 5%; FMDV inh: 0%; Lassa entry inh: -1%; Marburg entry inh: -10%

Results for CCN(CC)CCCN=Cc1c(O)n(CCc2ccc(OC)c(OC)c2)c(=O)[nH]c1=O ?
HCV inh: -6%; FMDV inh: -21%; Lassa entry inh: 9%; Marburg entry inh: 6%
